Test results: PubChem BioAssay (NCI)
The panel holds about 79,000 compounds, 15% with a hit somewhere; the sample as a whole holds those more often. Unmarked numbers belong to inactive results. Activity calls are given as the source filed them. Cut-off read from the data, not from the text of the source: active = growth inhibition above about 70%; inactive = the rest.

Key:
[1] = NCI Yeast Anticancer Drug Screen. Data for the rad50 strain (AID 155);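 note: 0% = growth of vehicle-only cultures of the same strain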; settings: S. cerevisiae rad50 strain growth inhibition; at 50.0 µM; stronger effect = higher value
Method in brief: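 Readout: growth inhibition relative to vehicle-treated cultures. Compound exposure was carried out in a genetically defined yeast strain deficient in DNA damage repair.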

[2] = NCI Yeast Anticancer Drug Screen. Data for the mec2-1 strain (AID 157); settings: S. cerevisiae mec2-1 strain, at 50.0 µM, stronger effect = higher value
Method in brief: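 Each compound was tested on mec2-1 yeast, a strain altered in DNA damage repair or cell cycle control. Growth inhibition is reported relative to vehicle.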

[3] = NCI Yeast Anticancer Drug Screen. Data for the sgs1 mgt1 strain (AID 161);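 note: 0% = growth of cultures given vehicle only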; settings: S. cerevisiae sgs1 mgt1 strain, at 50.0 µM, stronger effect = higher value
Method in brief: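 Mutant yeast exposed to compound; growth scored against vehicle-only wells.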

[4] = NCI Yeast Anticancer Drug Screen. Data for the cln2 rad14 strain (AID 165);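 note: 0% = growth equal to vehicle treated cultures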; settings: S. cerevisiae cln2 rad14 strain, at 50.0 µM, stronger effect = higher value
Method in brief: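 Test compounds were added to cln2 rad14 yeast cultures; inhibition of growth was then determined by comparison with vehicle treatment.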

[5] = NCI Yeast Anticancer Drug Screen. Data for the bub3 strain (AID 167); settings: S. cerevisiae bub3 mutant strain, at 50.0 µM, stronger effect = higher value
Method in brief: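 Readout: yeast growth inhibition, expressed relative to vehicle-only wells. The test organism is a mutant strain from a panel with lesions in DNA repair or checkpoint genes.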

[6] = NCI Yeast Anticancer Drug Screen. Data for the mlh1 rad18 strain (AID 175); settings: S. cerevisiae mlh1 rad18 strain growth inhibition; at 50.0 µM; stronger effect = higher value
Method in brief: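 Inhibition values reflect reduced growth of mutant yeast versus vehicle-treated controls following compound exposure; the mutations affect DNA damage repair.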

SMILES | growth inhibition [1] | growth inhibition [2] | growth inhibition [3] | growth inhibition [4] | growth inhibition [5] | growth inhibition [6]
CCOC(=O)C(CCCOC1CCCCO1)(C(=O)CC)c1ccccc1 (stereo unspecified) (tested in a mixture with another compound) | 25.4% | -7.05% | -6.25% | 2.3% | 1.9% | -3.05%
Cc1cc2c(cc1C)NC(=O)C(NC(=O)c1ccc(Cl)cc1)C=N2 (stereo unspecified) | -0.55% | 15.6% | 15.1% | -27.4% | 5.95% | 2.95%
CCOC(=O)c1c(NC2=NCCC2)n[nH]c1N | 7.05% | 14.8% | 15% | 14.7% | -18.6% | 5.9%
CNC(=O)NC(c1cc(OC)c(O)c(OC)c1)c1cc2c(cc1O)OCO2 (stereo unspecified) | 29.5% | 38.8% | 11.8% | 9.6% | 8.05% | 44.6%
Nc1ncccc1C(=O)O | 2.55% | -1.05% | -2.8% | -12.1% | -0.35% | -3.05%
Cc1ncc([N+](=O)[O-])n1CCNS(=O)(=O)CCCn1ccnc1[N+](=O)[O-] | -4.85% | -17.1% | -18.9% | -25.7% | -18.5% | -58.7%
COCNC(=O)NCC(F)(F)C(F)(F)C(F)(F)C(F)(F)C(F)(F)C(F)(F)C(F)(F)F | -9.9% | 7.6% | -1.2% | 15.9% | -5.7% | 28.5%
C=CCC1(/C(=C\CC)CCC)C(=O)NC(=O)N=C1N (stereo unspecified) | 8.45% | -0.3% | 10% | -36.8% | -11.2% | 8.3%
CCOC(=O)c1sc2c(c1OC(=O)c1ccccc1)c(=O)n(-c1ccccc1)c(=S)n2-c1ccccc1 | 21% | 15.9% | 30.1% | 24.9% | 29.2% | 33.7%
Cc1cccc(C)c1NC(=O)/C(Cc1nc2ccc([N+](=O)[O-])cc2[nH]c1=O)=N\NC(N)=O | 55.4% | 50.6% | 30.9% | 8.85% | 66.5% | 41.4%
CCCCCCCCCCCCCCCCCC(=O)OCC(COC1OC(CS(=O)(=O)O)C(O)C(O)C1O)OC(=O)CCCCCCCCCCCCCCCCC (stereo unspecified) | 23.6% | 18.4% | 7.2% | 3.25% | -1.95% | 19.6%
COC(=O)C1CCC(=O)N1CN(C(C)=O)c1cc(OC)ccc1OC (stereo unspecified) | 14.9% | -0.05% | 2.85% | 6.45% | -5.15% | -50.1%
Nc1nc(NCc2ccccc2)cc(=O)[nH]1 | 3.35% | -20.8% | -5.25% | -0.4% | -20.8% | -2.75%
CC(=O)Nc1ccc(C(=O)N2C(=N)C(C#N)=C(O)/C2=C\c2ccc(Cl)c(Cl)c2)cc1 | -7.3% | -5.7% | -18.4% | 1.3% | -20.8% | 2.15%
COC(=O)C(C(=O)C(=O)Nc1ccc([N+](=O)[O-])cc1)c1nc2ccc([N+](=O)[O-])cc2[nH]c1=O (stereo unspecified) | 8.95% | -3.1% | -32.5% | -41.2% | -0.85% | 8.75%
O=C1OC(c2ccc(Cl)cc2)=C/C1=C/c1ccccc1O | -15.8% | 4.75% | -1.15% | -47.7% | -0.65% | 5.05%
O=C(NNC(=O)c1cccc2ccccc12)c1cccc(Cl)c1 | 3.5% | -41.5% | -6.9% | 4.05% | -4.05% | -13.9%
O=C(Nc1nc(C23CC4CC(CC(C4)C2)C3)cs1)c1cc2cc([N+](=O)[O-])ccc2oc1=O | -12.7% | -31.5% | -14.8% | -34.7% | -15.2% | -10.8%
CC(=O)Nc1ccc(I)cc1 | 40.7% | 3.2% | 15.2% | -0.8% | -7.65% | 21.9%
Clc1ccc(N=Nc2ccccc2)cc1 | -2.45% | 12.3% | 4.4% | -14.7% | 1.7% | 5.25%
CCC(C=NCCBr)(CCC(=O)OC)CCC(=O)OC | -7.9% | 16.2% | -13.9% | -8.4% | 12.4% | 10.2%

SMILES | growth inhibition [1] | growth inhibition [2] | growth inhibition [3] | growth inhibition [4] | growth inhibition [5] | growth inhibition [6]
Nc1ccc2cc(S(=O)(=O)O)ccc2c1 | 3.95% | 14.9% | -21.1% | -3.95% | 0.95% | -6.05%
NCCCn1cnc2c(N)ncnc21 | 8.95% | -1.55% | -4.55% | -18.6% | -16.4% | 0.65%
CC(=O)n1[nH]c(=O)c2ncccc2c1=O | 2.75% | 7.6% | 9.45% | -6.6% | -8.45% | 9%
O=S1(=O)OC(c2ccc(O)cc2)(c2ccc(O)cc2)c2ccccc21 | 31.6% | -25.9% | 3.1% | 9% | -11.9% | 18.6%
OCCCNCc1ccncc1 | 22.8% | -15.8% | -14.6% | 33.5% | -16.2% | -3.55%
CC(=O)Nc1c(C)cccc1F | 2.35% | 6.45% | -3.95% | 12.1% | 3.3% | -12.4%
COC1OCC(O)C(O)C1OC (stereo unspecified) | -11% | -13.4% | -16.2% | -25.1% | -8.55% | -19.1%
Cc1cc2nc(CC(=O)c3cccnc3)c(=O)[nH]c2cc1C | 0.9% | 3.05% | 12.4% | 18.3% | -8.05% | 15.8%
O=Cc1ccccc1[N+](=O)[O-] | 18.9% | -8.35% | 15% | 14.2% | 6.75% | 17.9%
CC1CCC2OC23C(=O)C2OC2C(C(C)(C)O)C13C (stereo unspecified) | -3.25% | -2.35% | -10.7% | 2.5% | 5.65% | 12.8%
CC[n+]1c(/C=C\N(C(C)=O)c2ccccc2)oc2ccccc21 | -20.6% | -25.3% | -9.3% | -0.7% | 6.2% | -7.8%
OCC1OC(OC2CC3C(OC4OC(CO)C(O)C(O)C4O)CC(O)CC3OC2c2ccc(O)cc2)C(O)C(O)C1O (stereo unspecified) | 18.1% | 16.2% | 21% | 14.5% | 11.8% | 16.1%
CCc1n[nH]c(=S)n1/N=C/c1ccc(-c2ccc([N+](=O)[O-])cc2)o1 | 14.6% | -17.6% | -14% | 9.85% | -14.1% | 10.3%
CC1OC(C)(c2ccccc2)OC1C (stereo unspecified) | 18.1% | 13.8% | 27.1% | -26.5% | 32.7% | 41.7%
CCCCC(C(=O)O)C(C)CC (stereo unspecified) | 35% | 12.2% | 18.8% | 22.3% | 36.5% | 29.6%
CCN(CC)CCCC(C)Nc1cc(C)nc(Nc2nc3cc(Cl)c(Cl)cc3[nH]2)n1 (stereo unspecified) | 96.8% (active) | 94.1% (active) | 97.4% (active) | 56.2% | 83.9% (active) | 95.8% (active)
CC(C)(C)c1ccc(C(C)(C)C)c(=O)[nH]1 | -32.1% | -19.1% | -12.3% | -41.5% | -6.1% | 5.65%
O=[N+]([O-])c1sc2ccccc2c1Br | 98% (active) | 98.7% (active) | 98.8% (active) | 99% (active) | 99.1% (active) | 98.7% (active)
COC(=O)/C=C/C=C/C(=O)OC | -4.85% | -1.7% | -2.6% | -41.9% | -30.1% | 3.85%
O=C(c1ccccc1)N1OCCCc2ccccc21 | 17.5% | 7.9% | 19.2% | 2.7% | 13.3% | 20.4%
